The values that follow come from PubChem BioAssay (NCI).

Holding throughout (experiment): NCI-60 one-dose screen, 48 h (100 = growth as untreated, 0 = no growth, -100 = all killed)
Holding throughout (settings): 10 µM unless noted

Assay [1] relates to HCT-15 colon.
Assay [2] relates to HT29 colon.
For assay [3], the system named is SNB-75 CNS.
Assay [4] deals with SNB-19 CNS.
The test system of assay [5] is U251 CNS.
Assay [6] deals with PC-3 prostate.
For assay [7], the system named is SK-MEL-5 melanoma.
Assay [8] has as its system UACC-62 melanoma.
For assay [9], the system named is LOX IMVI melanoma.
Assay [10] deals with SK-MEL-28 melanoma.

Each structure is given as a SMILES string. The panel holds about 83,000 compounds, 20% with a hit somewhere; the sample as a whole holds those more often.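 Note: values are percent growth. 100 is the growth of untreated cells, values between 100 and 0 indicate rising inhibition; between -100 and 0 indicates cell death.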 Values without a mark were called inactive. The source made the active and inactive calls. The calls were made as follows: active = growth percent below 10; inactive = the rest.

With `NC(Cc1ccc(O)cc1)C(=O)N/N=C/c1ccccc1O` (stereo not drawn), the growth in assay [1] is 96.8%; in assay [2], 101%; in [3], 92.7%; in assay [4], 110%; in assay [5] it was 96.9%; in assay [6] it was 89.3%. Besides, the growth is 103% in [7], 113% in [8], 92.6% in assay [9] and 106% in [10].
On to `CC(C)(C)CC(C)(C)c1ccc(OCCOCC[N+](C)(C)CC(=O)[O-])cc1`, for which the growth in assay [1] was 105%; in assay [2] it was 103%; in assay [3], 99.2%; in [4], 111%; in assay [5], 98.4%; in assay [6], 104%. For the same molecule, the growth in assay [7] is 106%; in [8], 104%; in assay [9], 107%; in [10], 114%.
With `NC(=O)[C@@H]1CC2CCC1C2` (stereo partly drawn), the growth in assay [1] is 98.2%; in [2], 117%; in [3], 85.1%; in assay [4], 111%; in assay [5], 96.3%; in assay [6] it was 91%. Moreover, the growth in [7] is 109%; in [8], 110%; in assay [9], 106%; in [10], 109%.
Take `COc1ccc(/C=C(\C#N)c2cc3ccccc3n2C(C)=O)cc1`: the growth in assay [1] was 41%; in assay [2], 68.8%; in [3] it was 74%; in assay [4], 87.2%; in [5], 87.1%; in assay [6] it was 84.6%. For the same molecule, the growth is 92.2% in [7], 74.1% in [8] and 87.2% in assay [10].
In the case of `Oc1cc(/C=C/c2nc(N3CCOCC3)c3cc(Cl)c(Cl)cc3n2)cc(O)c1O`, the growth is 98.9% in assay [1]; 120% in [2]; 91.5% in [3]; 102% in assay [4]; 102% in assay [5]; 101% in assay [6]. Besides, the growth was 90% in [7], 98.8% in assay [8], 106% in assay [9] and 109% in assay [10].
For the molecule `COc1ccc(-c2nc3ccccn3c2-c2nc3ccc(Cl)cc3[nH]2)cc1`, the growth is 89.1% in assay [1]; 83.7% in assay [2]; 67.5% in assay [3]; 96.2% in [4]; 92.9% in assay [5]; 57.5% in assay [6]. Besides, the growth in assay [7] was 83%; in [8], 86.3%; in [10], 101%.
`c1ccc(C2Cc3ccccc3C2=NC2CCCCC2)cc1` (stereo not drawn): the growth was 94.9% in [1]; 106% in [2]; 92.3% in assay [3]; 104% in [4]; 97.9% in assay [5]; 84.4% in [6]. For the same molecule, the growth in assay [7] is 103%; in [8] it was 99.6%; in assay [9] it was 103%; in assay [10], 114%.
Turning to `O=C(c1ccccc1)C(CN1CCOCC1)c1ccccc1` (stereo not drawn), the growth in assay [1] was 1.74% (active); in [2], -67% (active); in [3], 51.8%; in [4] it was 78.3%; in assay [5], 19.3%; in [6], 48.7%. Moreover, the growth is 44.5% in [7], 22.4% in assay [8], -34.7% (active) in [9] and 68.6% in [10].
Regarding `[B-][N+](CC)(CC)c1ccccc1`, the growth is 100% in assay [1]; 107% in assay [2]; 84.1% in assay [3]; 105% in assay [4]; 99% in assay [5]; 99.4% in [6]. The growth is 104% in [7], 111% in assay [8], 109% in assay [9] and 99.7% in assay [10].
Take `O=C1C=C(C(O)c2ccc(O)cc2)C(=O)c2ccccc21` (stereo not drawn): the growth in assay [1] was 94.9%; in assay [2], 115%; in [3], 102%; in assay [4], 110%; in assay [5] it was 95.1%; in assay [6], 99.5%. The growth is 96.5% in assay [7], 101% in assay [8], 83.7% in [9] and 120% in [10].
With `CC(C)=CCC/C(C)=C/CC/C(C)=C/CSC[C@H](NC(=O)CCCCCN1CCN(C)CC1)C(=O)NC1CCCCCC1`, the growth in assay [1] is 0.0874% (active); in [2] it was -48.3% (active); in assay [3], 73.8%; in assay [4], 81%; in assay [5], 33.2%; in assay [6], 51.9%. Further, the growth in assay [7] was 79.9%; in assay [8], 3.45% (active); in assay [9], 25.3%; in [10], -56% (active).
Turning to `O=C1c2ccccc2C(=Cc2ccccc2)c2ccccc21`, the growth was 7.88% (active) in assay [1]; 0.453% (active) in assay [2]; -40.9% (active) in [3]; 24.8% in assay [4]; 6.21% (active) in [5]; 31.8% in [6]. Also, the growth in assay [7] is 13.7%; in [8] it was 23.9%; in [9] it was 4.62% (active); in [10] it was 18.3%.
Consider `COC(=O)C(N)CSC(c1ccccc1)(c1ccccc1)c1ccccc1` (stereo not drawn), for which the growth in assay [1] is 28%; in [2] it was 1.58% (active); in [3], 31.4%; in [4], 63.7%; in [5] it was 23.3%; in assay [6], 25.1%. The growth in assay [7] was 23.9%; in assay [8], 54.3%; in assay [9], 35.2%; in [10], 49.5%.
As for `Cc1ccc(Nc2c(C(N)=O)cnc3ccc(S(=O)(=O)Nc4cc(C)on4)cc23)cc1`, the growth in [1] was 108%; in assay [2], 98.3%; in [3] it was 81%; in assay [4] it was 94.7%; in [5], 95.6%; in assay [6], 86.5%. In addition, the growth is 99% in [7], 91.8% in assay [8], 95.8% in [9] and 101% in assay [10].
